Activity calls are given as the source filed them.
How the values were obtained:
[1] = A549 cell viability effects, profiling panel, calcein-AM fluorescence, 48 h, basal (AID 1162); conditions: higher = more signal
[2] = adipocyte viability effects, profiling panel, cell-based, 3T3-L1 adipocytes, calcein-AM fluorescence, 48 h, basal (AID 1163); conditions: 3T3-L1 adipocytes viability, higher = more signal
[3] = HepG2 cell viability effects, profiling panel, calcein-AM fluorescence, 48 h, basal (AID 1164); conditions: higher = more signal
[4] = MM1S cell viability effects, profiling panel, calcein-AM fluorescence, 48 h, basal (AID 1165); conditions: higher = more signal;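 also: viability of MM1S multiple myeloma cells under basal unstimulated conditions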
[5] = basal RPMI8226 viability, no added stimulus, profiling panel, cell-based, calcein-AM fluorescence, 48 h, PK04 Diversity Set (AID 1166); conditions: RPMI8226 myeloma viability, higher = more signal;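 also: cells grown under basal conditions without added stimulus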
[6] = basal HepG2 mitochondrial membrane potential changes, profiling panel, cell-based, JC-1 fluorescence, 24 h, 100 nL compound (AID 1167); conditions: higher = more signal
[7] = basal 3T3-L1 adipocyte mitochondrial potential changes, profiling panel, cell-based, JC-1 fluorescence, 3T3-L1 adipocytes, 24 h, 100 nL compound (AID 1168); conditions: JC-1 mitochondrial fluorescence, higher = more signal, called active from +8 up or from −8 down
[8] = basal RPMI8226 mitochondrial membrane potential changes, profiling panel, cell-based, JC-1 fluorescence, 24 h, 100 nL compound (AID 1169); conditions: RPMI8226 myeloma, JC-1 mitochondrial potential fluorescence, higher = more signal
[9] = basal MM1S mitochondrial membrane potential changes, profiling panel, cell-based, JC-1 fluorescence, 24 h, 100 nL compound (AID 1170); conditions: higher = more signal
[10] = A549 lung cancer cell viability effects, profiling panel, resazurin fluorescence, 24 h, PK04 Diversity Set (AID 1171); conditions: higher = more signal, called active from +8 up or from −8 down
Also: test concentration not given here.

| SMILES | z-score [1] | z-score [2] | z-score [3] | z-score [4] | z-score [5] | z-score [6] | z-score [7] | z-score [8] | z-score [9] | z-score [10] |
| --- | --- | --- | --- | --- | --- | --- | --- | --- | --- | --- |
| CCOC(=O)C1=C[C@@H](C(C)C)N(S(=O)(=O)c2ccc(C)cc2)[C@H]1c1ccc(C(F)(F)F)cc1 | -0.731 | -0.448 | -1.53 | -2.91 | -1.65 | 3.7 | -0.216 (inactive) | -0.208 | -0.446 | 0.793 (inactive) |
| CCCCC(CC)C(O)C1C=CC2C(=O)N(c3ccccc3)C(=O)C2N1Nc1ccccc1F (stereo not given) | 0.389 | -0.21 | -0.553 | 0.566 | 0.203 | -0.639 | -0.511 (inactive) | 0.51 | -0.775 | 0.653 (inactive) |
| O=C1CS(=O)(=O)C(c2cccc([N+](=O)[O-])c2)N1c1ccccc1 (stereo not given) | 1.02 | 0.116 | 1.46 | 0.637 | 1.22 | 1.24 | -0.662 (inactive) | -0.141 | 2.21 | 0.0249 (inactive) |
| CCOC(=O)C[C@H]1[C@H](OC(=O)c2ccc(C(=O)c3ccccc3)cc2)[C@@H](NC(=O)c2ccc(-c3ccccc3)cc2)c2cc(OCCCO)ccc2N1C(=O)Cc1ccc(OC)cc1 | -0.61 | 0.122 | -0.461 | 0.727 | -0.205 | 1.57 | -0.0721 (inactive) | -0.807 | -0.551 | -0.131 (inactive) |
| Cc1ccc(S[C@]2(C(=O)NCC(F)(F)F)CC(=O)N(Cc3cc(C(F)(F)F)cc(C(F)(F)F)c3)[C@@H]2c2ccc(CO)cc2)cc1 | 0.0806 | -0.547 | 0.643 | -0.783 | -0.759 | -0.693 | -0.658 (inactive) | 0.213 | -0.299 | -0.45 (inactive) |
| CCOC(=O)C[C@H]1[C@H](OC(=O)Cc2ccc3c(c2)OCO3)[C@@H](NC(=O)c2ccc3ccccc3n2)c2cc(OCCCO)ccc2N1C(=O)c1ccc2ccccc2n1 | 5.35 | 1.03 | 1.83 | -1.01 | 0.121 | 2.81 | 0.413 (inactive) | 0.362 | 0.981 | -0.387 (inactive) |
| COC(=O)C1=CC(CCCO)=CC(c2cccs2)N(Cc2cccc(OC(F)(F)F)c2)C=C1C(=O)OC (stereo not given) | -0.855 | 0.543 | 0.896 | -2.69 | -3.76 | 0.996 | 0.000649 (inactive) | -0.786 | -0.512 | -0.257 (inactive) |
| [N-]=[N+]=Nc1ccccc1[C@H]1OC(c2ccc(OCCCO)cc2)=N[C@@]1(Cc1ccccc1)C(=O)NCCN1CCOCC1 | -0.449 | 0.91 | -1.21 | -2 | -3.41 | 2.36 | 1.83 (inactive) | -1.06 | -0.638 | -2 (inactive) |
| CN(C)C(=O)[C@]1(Cc2ccccc2CN=[N+]=[N-])N=C(c2ccc(OCCCO)cc2)O[C@@H]1c1ccccc1 | -2.01 | 0.894 | -1.65 | -3.16 | -4.37 | -0.117 | -0.58 (inactive) | -1.33 | -1.37 | 0.721 (inactive) |
| O=C1N(CCS(=O)(=O)c2ccccc2)c2ccccc2[C@H]2OC(c3ccc(OCCCO)cc3)=N[C@@]12Cc1ccccc1 | -0.386 | 0.726 | -0.763 | -2.18 | -2.65 | -0.654 | 0.777 (inactive) | -1.19 | -2.19 | -1.02 (inactive) |
| COc1ccc([Si](C)(C)[C@@H]2[C@@H](CC(=O)N3CCC[C@H]3CO)O[C@]3(C(=O)N(Cc4cccc(N5C(=O)COc6ccccc65)c4)c4ccccc43)[C@H]2C)cc1 | -0.97 | 0.441 | -4.31 | -2.96 | -3.83 | -1.81 | -1.01 (inactive) | -0.975 | -2 | -2.13 (inactive) |
| NCCCCCCNC(=O)[C@@H]1C[C@@H]2C(=O)N[C@@H](CCCCN)C(=O)N2[C@@H]1c1ccc(O)cc1 | -0.551 | 0.207 | -0.99 | -1.25 | -0.0734 | -1.31 | 0.535 (inactive) | -0.0408 | -0.276 | -0.71 (inactive) |
| C=CCNC(=O)[C@H]1[C@@H]2C(=O)O[C@@H](c3ccccc3)[C@@H](c3ccccc3)N2[C@@H](c2ccccc2OCCO)[C@]12C(=O)N(C(=O)OCCOC)c1ccc(C#CC3(O)CCCCCC3)cc12 | -0.293 | 0.905 | -0.0307 | -3.15 | -4.56 | -0.341 | 1.18 (inactive) | -1.14 | -1.7 | -2.4 (inactive) |
| COc1ccc(CCNC(=O)[C@@]2(Sc3ccc(C)cc3)CC(=O)N(Cc3ccccc3C(F)(F)F)[C@@H]2c2ccc(CO)cc2I)cc1 | 0.751 | -0.178 | -0.253 | -2.41 | -2.36 | -1.03 | -0.322 (inactive) | -0.714 | -0.841 | 0.956 (inactive) |
| COCC(=C=CC[C@H](O)c1ccc(CO)o1)CCO | 0.0135 | -0.651 | 0.676 | -0.558 | 0.368 | -0.649 | -0.0348 (inactive) | -0.495 | 0.363 | -0.0239 (inactive) |
| CN(C)C(=O)[C@@]1(Cc2ccccc2)N=C(c2ccc(OCCCO)cc2)O[C@H]1c1ccccc1 | -0.518 | 0.208 | 0.64 | -0.918 | -3.24 | 0.285 | 0.708 (inactive) | -0.0484 | -0.303 | 1.18 (inactive) |

| SMILES | z-score [1] | z-score [2] | z-score [3] | z-score [4] | z-score [5] | z-score [6] | z-score [7] | z-score [8] | z-score [9] | z-score [10] |
| --- | --- | --- | --- | --- | --- | --- | --- | --- | --- | --- |
| C=C(COC)C(=O)CC[C@@H](OC(C)=O)c1cccc(OCCO)c1 | 0.851 | 0.617 | -0.4 | -3.46 | -0.496 | -0.0521 | -0.196 (inactive) | 0.0392 | -0.274 | 0.387 (inactive) |
| N[C@@H](Cc1ccccc1)C(=O)NCc1cn(Cc2ccccc2)nn1 | 0.322 | 0.0811 | -0.256 | -0.0838 | -1.11 | 0.178 | -0.0638 (inactive) | 0.556 | 0.919 | 0.825 (inactive) |
| [N-]=[N+]=Nc1ccccc1C[C@]1(C(=O)N2CCOCC2)COC(c2ccc(OCCCO)cc2)=N1 | 0.462 | 1.31 | -0.603 | -1.43 | -0.314 | 0.943 | -0.491 (inactive) | -0.571 | 0.615 | 1.63 (inactive) |
| COCCOC(=O)N1C(=O)[C@@]2(c3cc(C#CC4(O)CCCCCC4)ccc31)[C@H](C(=O)Nc1nc3ccccc3s1)[C@H]1C(=O)O[C@H](c3ccccc3)[C@H](c3ccccc3)N1[C@@H]2c1ccc(O)cc1 | 0.638 | -0.457 | 0.74 | -0.227 | -2.46 | -3.17 | -0.421 (inactive) | -0.897 | -0.897 | -0.436 (inactive) |
| O=C1C[C@]2(c3ccc([N+](=O)[O-])cc3)C(=O)N(C3CC3)c3cc(CO)ccc3[C@H]2N1CC12CC3CC(CC(C3)C1)C2 | 0.207 | 0.368 | -0.67 | 0.352 | -0.947 | -0.148 | -0.837 (inactive) | 0.787 | -1.1 | -0.452 (inactive) |
| COc1cc2c(cc1O)C=[N+](Cc1sc3ccccc3c1Cl)CC2 | -0.47 | 0.425 | -0.349 | -0.278 | -0.133 | -1.06 | -0.501 (inactive) | -0.143 | -0.598 | 0.33 (inactive) |
| CC1=C2[C@@H](CCc3ccccc3)OB(O)C[C@@H]2[C@@H]2C(=O)N(Cc3ccccc3)C(=O)[C@@H]2C1 | -0.261 | -0.351 | -0.932 | -2.9 | -2.4 | -0.999 | -0.301 (inactive) | 0.49 | 0.821 | -0.17 (inactive) |
| Cc1ccc(N2C(=O)c3ccccc3[C@@H](C(=O)NCCCN(C)C)[C@@H]2c2ccc(CO)cc2)nc1 | -0.249 | 0.297 | 0.0355 | 0.817 | -0.71 | -0.685 | 0.208 (inactive) | -0.0886 | -0.241 | -0.0494 (inactive) |
| Cc1ccc(S[C@]2(C(=O)NCC(F)(F)F)CC(=O)N(Cc3cc(C(F)(F)F)cc(C(F)(F)F)c3)[C@@H]2c2ccc(CO)cc2I)cc1 | -0.369 | -0.37 | -0.548 | -2.27 | -2.64 | -0.812 | -0.792 (inactive) | -0.366 | -0.852 | 1.19 (inactive) |
| COc1cc2c(cc1O)C(C1CC1)N(C)CC2 (stereo not given) | 0.368 | 0.381 | 0.575 | 0.533 | -0.393 | 0.283 | 0.883 (inactive) | 0.0965 | 1.87 | -0.348 (inactive) |
| COc1ccc(CCNC(=O)[C@@]2(Cc3ccccc3I)c3ccccc3C(=O)N(C3CCCCC3)[C@H]2c2ccc(CO)cc2)cc1 | 1 | 2.42 | -0.449 | -1.93 | -2.47 | 2.5 | 0.537 (inactive) | -0.184 | -1.17 | -0.584 (inactive) |
| Cc1ccc(NN2C(C(O)c3c(F)cccc3Cl)C=CC3C(=O)N(C4CCCCC4)C(=O)C32)cc1 (stereo not given) | 0.57 | -0.617 | 0.934 | 0.949 | 0.451 | -0.511 | 0.165 (inactive) | 0.0377 | -1.04 | 0.693 (inactive) |
| C#CCN(Cc1ccccc1Br)[C@H](/C=C/c1ccccc1)[C@@H](O)Cc1ccccc1 | -0.892 | -0.566 | -1.54 | -1.63 | -3.89 | -2.68 | -0.694 (inactive) | -0.538 | 0.42 | 2.3 (inactive) |
| COC(=O)[C@@]1(Cc2ccc(F)cc2)[C@H]2c3cc(C(=O)N4CCCC4)n(Cc4ccc(C)c(F)c4F)c3C[C@H]2CN1C(=O)c1ccccc1 | -0.858 | -0.82 | 0.97 | -3.35 | -3.35 | 1.01 | -1.02 (inactive) | -0.59 | -1.38 | -0.718 (inactive) |
| COc1ccc(CCNC(=O)[C@@H]2c3ccccc3C(=O)N(C3CCCCC3)[C@H]2c2ccc(CO)cc2)cc1 | 1.19 | 1.1 | 0.383 | 0.05 | -0.746 | 1.83 | -0.053 (inactive) | -0.726 | 0.337 | 0.332 (inactive) |
| C=C(COC)/C(=C/C[C@H](OC(=O)c1ccncc1)c1ccc(CO)o1)c1cnc2ccccc2c1 | 0.349 | -0.474 | -0.439 | -1.41 | -0.366 | -1.06 | -0.582 (inactive) | 0.178 | -0.592 | -0.319 (inactive) |
